Results on five compounds are retold here after PubChem BioAssay.

Calls of active or inactive are those of the source.

Assay [1] relates to Human papillomavirus type 1a protein E7 (residues 44-93). The assay is described as follows: small molecules binding HPV E7 44-93 – biochemical, small-molecule microarray, residues 44-93, 635 nm fluorescence, primary screen (AID 1108).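 Note: E7 fragment applied at 1 µg/mL in TBST for 1 h at 4 C; score combines spot fluorescence with its signal to noise ratio.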 The conditions noted are these: fluorescence 635 nm, higher = more signal.
Assay [2] in a line: hepatitis C replication reporter changes, two-sided – Huh7 cells, luciferase reporter, HCV replication inhibitor project, primary screen (AID 1109).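 Note: huh7 hepatoma cells harbouring a luciferase neomycin HCV replicon reporter; luciferase luminescence as measure of HCV replicon replication; test concentration not given here.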 Particulars: Huh7 HCV replicon luciferase reporter, 48 h; higher = more signal. In general terms: Reporter assays use an easily measured gene product as a stand-in for the process of interest.
The target in assay [3] is Left-right determination factor 2 (Homo sapiens) (UniProt O00292). The assay can be described thus: small molecules binding LEFTY2 protein – biochemical, small-molecule microarray, 635 nm fluorescence scan, primary screen (AID 1110). Particulars: higher = more signal.
Left-right determination factor 2 (Homo sapiens), sequence (O00292 whole entry, looked up): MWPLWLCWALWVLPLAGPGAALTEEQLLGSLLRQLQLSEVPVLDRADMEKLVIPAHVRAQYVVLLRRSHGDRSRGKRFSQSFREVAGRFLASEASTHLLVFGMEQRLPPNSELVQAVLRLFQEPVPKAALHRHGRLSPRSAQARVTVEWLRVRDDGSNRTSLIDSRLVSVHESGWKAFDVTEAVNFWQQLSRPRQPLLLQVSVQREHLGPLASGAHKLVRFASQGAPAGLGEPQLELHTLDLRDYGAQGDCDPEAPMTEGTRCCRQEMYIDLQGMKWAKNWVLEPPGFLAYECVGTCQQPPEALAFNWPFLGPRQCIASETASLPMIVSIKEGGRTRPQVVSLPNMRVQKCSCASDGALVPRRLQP
For assay [4], the target named is Calmodulin-1 (Homo sapiens) (UniProt P0DP23). The assay can be described thus: small molecules binding calmodulin-1 with EGTA – biochemical, small-molecule microarray, Cy5-labelled CALM1, profiling panel (AID 1111).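 Note: labelled calmodulin applied in Tris saline Tween buffer holding calcium plus EGTA and DTT.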 Particulars: Cy5-CALM1 binding fluorescence, higher = more signal.
For assay [5] the target is unchanged. The assay can be described thus: small molecules binding Ca-loaded calmodulin-1 – biochemical, small-molecule microarray, Cy5-labelled CALM1, plus calcium, artefact control for SMM control-protein annotation, profiling panel (AID 1112).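 Note: score merges spot fluorescence with signal to noise from triplicate slides.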 The conditions noted are these: Cy5-CALM1 binding fluorescence, higher = more signal.
Assay [6] is described as follows: probe aWnt5a binding to arrayed compounds – biochemical, biotinylated probe, 635/667 nm fluorescence, primary screen (AID 1113).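 Note: score merges 667 nm fluorescence intensity with signal-to-noise per printed feature.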 Particulars: small-molecule microarray, higher = more signal.
The nature of assay [7]: probe aShh binding to arrayed compounds – biochemical, biotinylated probe, 635/667 nm fluorescence, primary screen (AID 1114).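 Note: probe is biotin-labelled aShh protein from a stem cell growth factor screen; measures binding of labelled protein to compounds printed on the slide; score merges feature fluorescence at 667 nm with signal-to-noise.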 Particulars: small-molecule microarray, higher = more signal.
Assay [8] in a line: probe aNog binding to arrayed compounds – biochemical, biotinylated probe, 635/667 nm fluorescence, primary screen (AID 1115).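 Note: probe is biotinylated aNog protein used at 0.15 µg/mL for 1 h at 4 C; z-score combines 667 nm fluorescence of each spot with its signal to noise.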 The conditions noted are these: small-molecule microarray, higher = more signal.
In assay [9] the target is Torsin-1A-interacting protein 1 (Homo sapiens) (UniProt Q5JTV8). The assay can be described thus: compound microarray binding of lysate hLAP1 – cell lysate, small-molecule microarray, COS7 lysate, 635/667 nm fluorescence, primary screen (AID 1116). The conditions noted are these: 635 nm fluorescence, higher = more signal.
Torsin-1A-interacting protein 1 (Homo sapiens), sequence (Q5JTV8 whole entry, looked up): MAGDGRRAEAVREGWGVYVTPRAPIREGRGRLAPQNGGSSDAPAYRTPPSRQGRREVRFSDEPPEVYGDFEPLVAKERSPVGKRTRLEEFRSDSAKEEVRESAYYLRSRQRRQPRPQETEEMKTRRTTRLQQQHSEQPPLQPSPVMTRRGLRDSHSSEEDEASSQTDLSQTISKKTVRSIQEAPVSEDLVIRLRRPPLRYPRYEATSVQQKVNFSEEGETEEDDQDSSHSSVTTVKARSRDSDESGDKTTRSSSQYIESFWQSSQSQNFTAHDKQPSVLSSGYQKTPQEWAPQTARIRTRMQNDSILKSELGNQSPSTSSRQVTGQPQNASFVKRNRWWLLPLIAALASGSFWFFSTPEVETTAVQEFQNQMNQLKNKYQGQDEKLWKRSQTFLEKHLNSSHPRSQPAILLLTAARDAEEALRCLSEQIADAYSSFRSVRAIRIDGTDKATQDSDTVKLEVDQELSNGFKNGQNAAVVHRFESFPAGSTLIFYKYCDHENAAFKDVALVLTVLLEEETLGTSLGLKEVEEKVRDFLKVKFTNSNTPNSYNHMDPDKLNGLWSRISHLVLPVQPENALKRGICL
The target of assay [10] is Alpha-bungarotoxin (Bungarus multicinctus) (UniProt P60615). The assay is described as follows: compounds binding labelled alpha-BTX control protein – biochemical, small-molecule microarray, Alexa647 label, 635/667 nm fluorescence, artefact control for SMM control protein annotation, profiling panel (AID 1117). Particulars: alpha-BTX-A647 binding fluorescence, higher = more signal.
Alpha-bungarotoxin (Bungarus multicinctus), sequence (P60615 whole entry, looked up): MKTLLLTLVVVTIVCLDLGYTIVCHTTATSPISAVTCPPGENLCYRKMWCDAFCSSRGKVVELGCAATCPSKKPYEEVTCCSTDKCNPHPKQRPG

For the next assay, the target named is Albumin (Bos taurus) (UniProt P02769). The assay can be described thus: compounds binding labelled BSA control protein – biochemical, small-molecule microarray, Alexa647 label, 635/667 nm fluorescence, artefact control for SMM control protein annotation, profiling panel (AID 1118).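 Note: score merges 667 nm emission intensity and signal-to-noise per printed compound spot.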 Particulars: BSA-A647 binding, fluorescence 635 nm, higher = more signal.
Albumin (Bos taurus), sequence (P02769 whole entry, looked up): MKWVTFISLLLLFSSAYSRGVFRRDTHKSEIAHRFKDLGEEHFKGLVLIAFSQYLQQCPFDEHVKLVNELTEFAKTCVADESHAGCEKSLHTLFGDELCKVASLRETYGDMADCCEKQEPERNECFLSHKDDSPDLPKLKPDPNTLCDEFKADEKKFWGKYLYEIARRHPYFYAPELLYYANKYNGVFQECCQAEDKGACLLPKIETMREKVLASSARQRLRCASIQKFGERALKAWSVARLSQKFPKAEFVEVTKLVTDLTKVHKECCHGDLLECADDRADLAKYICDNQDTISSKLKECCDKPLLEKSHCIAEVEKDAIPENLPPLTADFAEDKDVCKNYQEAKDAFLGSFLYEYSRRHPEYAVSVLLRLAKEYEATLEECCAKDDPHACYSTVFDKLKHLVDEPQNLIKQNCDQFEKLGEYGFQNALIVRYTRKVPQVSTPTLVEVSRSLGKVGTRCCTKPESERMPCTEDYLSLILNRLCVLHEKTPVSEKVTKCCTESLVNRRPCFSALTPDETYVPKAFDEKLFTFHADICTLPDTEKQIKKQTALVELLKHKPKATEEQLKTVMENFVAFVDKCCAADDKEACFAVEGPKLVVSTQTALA
Assay [11] can be described thus: probe aXIP binding to arrayed compounds – biochemical, NeuroSMM set, 635/667 nm fluorescence, primary screen (AID 1119).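 Note: probe is the protein aXip251-270 applied at 1 µg/mL to compound-printed slides; binding of probe to printed compounds measured as 667 nm fluorescence plus signal to noise.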 Particulars: small-molecule microarray, higher = more signal, called active from +8 up or from −8 down.
Assay [12] can be described thus: probe aNOTCH3 binding on compound microarray – biochemical, small-molecule microarray, 635/667 nm fluorescence, primary screen (AID 1120).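 Note: probe is a biotin-tagged antibody raised against NOTCH3 rather than NOTCH3 protein; score merges spot fluorescence near 667 nm with spot signal to noise.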 Particulars: higher = more signal.
A short description of assay [13]: probe aNOTCH2 binding on compound microarray – biochemical, small-molecule microarray, 635/667 nm fluorescence, primary screen (AID 1121).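 Note: score merges feature fluorescence read at 667 nm with its signal to noise.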 The conditions noted are these: higher = more signal.
Assay [14] addresses Carbonic anhydrase 2 (Homo sapiens) (UniProt P00918). The assay can be described thus: compounds binding carbonic anhydrase 2 – biochemical, small-molecule microarray, Alexa647-labelled CAII, profiling panel (AID 1122). Particulars: CAII-A647 binding fluorescence, higher = more signal.
Assay [15] in a line: COS7 lysate on small-molecule microarray, probe aHis, 635 nm (AID 1123).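 Note: z-score combines 667nm fluorescence intensity with signal-to-noise per printed compound spot.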 The conditions noted are these: COS7 cell lysate, fluorescence, higher = more signal.
The nature of assay [16]: probe aLAP1 signal on lysate-treated microarray – cell lysate, small-molecule microarray, COS7 lysate, primary screen (AID 1124).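 Note: lysate comes from COS7 cells expressing LAP1 and is applied at 0.3 µg/mL; score merges spot fluorescence near 667 nm with signal-to-noise over triplicate slides.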 Particulars: probe aLAP1, fluorescence, higher = more signal.
Another assay concerns Sam68 (KHDRBS1). The assay can be described thus: compounds binding KHDRBS1 protein – biochemical, small-molecule microarray, 635 nm fluorescence, primary screen (AID 1125).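 Note: score merges 667 nm channel intensity with signal to noise over triplicate slides.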 Particulars: higher = more signal.
Assay [17] relates to Chordin-like protein 2 (CHRDL2). The assay is described as follows: compounds binding chordin-like 2 – biochemical, small-molecule microarray, 635 nm fluorescence, primary screen (AID 1126).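 Note: printed compound slides probed with Chrdl2 protein at 4 µg/mL for 1 h at 4 C; score merges 667 nm emission intensity with signal to noise over three replicate slides.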 The conditions noted are these: fluorescence 635 nm, higher = more signal.
In assay [18] the target is Concanavalin-A (Canavalia ensiformis) (UniProt P02866). The assay can be described thus: compounds binding concanavalin A lectin – biochemical, small-molecule microarray, Alexa647 label, 635 nm, artefact control for SMM control protein annotation, primary screen (AID 1127).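 Note: z combines 667 nm emission intensity with signal-to-noise across three replicate slides.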 The conditions noted are these: ConA-A647 binding fluorescence, higher = more signal.
Concanavalin-A (Canavalia ensiformis), sequence (P02866 whole entry, looked up): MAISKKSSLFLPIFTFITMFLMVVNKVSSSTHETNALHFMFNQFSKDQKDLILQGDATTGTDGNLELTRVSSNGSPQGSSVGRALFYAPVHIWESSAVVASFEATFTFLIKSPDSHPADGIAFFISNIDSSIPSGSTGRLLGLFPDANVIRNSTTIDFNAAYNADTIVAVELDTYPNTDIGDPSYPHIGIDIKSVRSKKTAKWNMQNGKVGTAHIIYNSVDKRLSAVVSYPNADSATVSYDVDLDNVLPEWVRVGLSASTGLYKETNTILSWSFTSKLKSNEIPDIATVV

Consider `CC(=O)N1Cc2ccccc2C[C@]2(N=C(c3ccc(OCCCO)cc3)O[C@@H]2c2ccccc2)C1=O`, for which the composite z-score in [1] was 1.1; in assay [3], 0.179; in assay [4] it was 1.01; in [5], 0.446; in assay [6] it was -0.13; in assay [7], 0.163. For the same compound, the composite z-score in assay [8] is 0.682; in assay [9], 1.78; in [10] it was 1.64; in the assay with Albumin (Bos taurus), -0.569; in assay [12], 0.0242; in [13] it was -0.0424. Also, the composite z-score in assay [14] came out at 0.552; in [15] it was 2.87; in [16], 0.451; in the assay with Sam68 (KHDRBS1), 1.3; in [17] it was 0.15; in assay [18] it was 1.13. For the same compound, the z-score in [2] was -1.56. Also, in [11], the composite Z-score is 0.581 (inactive).

`CCOC(=O)C[C@H]1[C@H](OC(=O)c2ccccc2-c2ccccc2)[C@@H](NC(=O)c2ccc3ccccc3n2)c2cc(OCCCO)ccc2N1C(=O)c1ccc2ccccc2n1`: the composite z-score in [1] was 0.437; in assay [3], 0.152; in assay [4], -0.0654; in [5], -0.127; in assay [6], -0.174; in assay [7], -0.265. The composite z-score in assay [8] is -0.328; in assay [9] it was 0.358; in [10] it was 0.567; in the assay with Albumin (Bos taurus) it was 0.202; in assay [12], -0.0647; in assay [13] it was -0.0626. The composite z-score in assay [14] was 0.0023; in assay [15], 0.626; in assay [16] it was -0.283; in the assay with Sam68 (KHDRBS1), 0.498; in assay [17], 0.422; in assay [18], 0.762. Besides, in [2], the z-score is -0.863. For the same compound, the composite Z-score in assay [11] is -0.293 (inactive).

In the case of `COCCOC(=O)N1C(=O)[C@@]2(c3cc(C#CC4(O)CCCCCC4)ccc31)[C@H](c1ccccc1OCCO)N1[C@H](c3ccccc3)[C@H](c3ccccc3)OC(=O)[C@H]1[C@@H]2C(N)=O`, the composite z-score is -0.389 in assay [1]; 0.844 in assay [3]; 1.06 in [4]; 0.0078 in assay [5]; -0.101 in assay [6]; 0.337 in assay [7]. Further, the composite z-score in assay [8] was 0.347; in [9], 0.425; in assay [10], 1.72; in the assay with Albumin (Bos taurus), -0.205; in assay [12], 0.0282; in assay [13], -0.0942. For the same compound, the composite z-score in assay [14] is 0.378; in assay [15] it was 0.994; in assay [16], -0.394; in the assay with Sam68 (KHDRBS1) it was 1.31; in [17], 0.476; in assay [18], 1.15. In assay [2], this compound returned a z-score of -3.33. For the same compound, in assay [11], the composite Z-score was -0.02 (inactive).

`[N-]=[N+]=Nc1ccccc1C[C@]1(C(=O)NCc2ccccc2)N=C(c2ccc(OCCCO)cc2)O[C@H]1c1ccccc1`: the composite z-score in [1] was 1.08; in assay [3], -0.397; in assay [4] it was 2.03; in [5] it was 0.848; in assay [6] it was 0.0357; in [7], 0.28. Further, the composite z-score in assay [8] was 1.85; in assay [9], 1.39; in assay [10], 1.77; with Albumin (Bos taurus), 0.989; in assay [12], 0.285; in assay [13], 0.0443. In addition, the composite z-score in assay [14] is 0.714; in assay [15], 2.93; in assay [16], 0.373; with Sam68 (KHDRBS1), 1.29; in assay [17], -0.755; in assay [18], 1.07. In [2], this compound came in with a z-score of -1.58. Also, the composite Z-score in assay [11] was 0.0068 (inactive).

On to `O=C1NC(=O)C2C1C=CC(C(O)c1c(F)cccc1Cl)N2Nc1ccccn1` (stereo not given), for which the composite z-score in [1] was -0.465; in [3], 0.5; in assay [4], -1.19; in [5], -0.625; in [6], 0.0108; in assay [7], -0.0274. Further, the composite z-score in [8] was -0.207; in assay [9] it was 0.505; in assay [10] it was -0.358; with Albumin (Bos taurus), 0.179; in [12], -0.0009; in [13], 0.0203. The composite z-score in [14] is 0.805; in [15], -0.42; in assay [16] it was 1; in the assay on Sam68 (KHDRBS1) it was 0.0076; in [17] it was 0.676; in [18] it was -0.453. In assay [2], this compound showed a z-score of -0.469. In assay [11], the composite Z-score was -0.527 (inactive).
